Source: PubChem (National Center for Advancing Translational Sciences (NCATS))
Hits are enriched below; roughly 2.1% of the tested compounds scored in any of these assays.
FUS suppressor: suppressors of FUS proteinopathy in yeast; S. cerevisiae FUS-expressing, growth rescue, OD600, 24 h; Potency, µM (top dose mostly 76.6 µM), hits mostly activators; 390,000 compounds, 0.24% hits;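 further: plate controls were DMSO vehicle for no effect and reference control for full effect; nearly all actives have a fitted effect of over 55% in size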
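FUS-expressing yeast, raffinose-pregrown, induced in 2% galactose minimal medium at OD 0.005; compounds in a dilution series, 24hr at 30C. Growth restoration read as absorbance at 600 nm. CP55940 positive control, DMSO negative.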
Abeta rescue: A-beta toxicity reversal in yeast | yeast expressing A-beta42, growth rescue, OD600, 48 h; response scale: 0% DMSO, 100% iron-clioquinol control | Potency, µM (highest dose often 46.1 µM), most hits filed as activators | 410,000 compounds, 0.063% hits; further: nearly all actives have a fitted effect of over 55% in size
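Growth rescue measured by 600 nm absorbance after 48 h yeast culture at 30 C with compound. Values normalized between DMSO and an equimolar ferric chloride plus clioquinol control.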
TDP-43 yeast inh: rescues yeast growth from TDP-43 toxicity | TDP-43 expressing yeast growth rescue, BacTiter-Glo, 24 h | Potency, µM (series often up to 46.1 µM), for inactives: at the highest dose growth rescue (activation), hits mostly activators | 410,000 compounds, 1.8% hits | AID 652104; further: % of control where 0% means no effect; nearly all actives have a fitted effect of over 50% in size
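Growth rescue of TDP-43-toxic yeast measured as ATP luminescence (BacTiter-Glo). Cells grown to mid-log in raffinose, induced in galactose at OD600=0.02, exposed to compound 24 hr at 30 deg C.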
aSyn yeast inh: alpha-synuclein toxicity inhibition in yeast; 370,000 compounds, 0.14% hits; Yeast expressing alpha-synuclein, growth rescue, BacTiter-Glo, 24 h; Potency, µM (titrated, usually from 46.1 µM), for inactives: top-dose growth rescue (activation), hits mostly activators; AID 652106; further: % of control where 0% means no effect; nearly all actives have a fitted effect of over 65% in size
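Rescue of yeast growth: cells expressing toxic alpha-synuclein, induced in galactose at OD600 0.02, incubated with compound 24 h at 30 C. ATP luminescence quantified growth; inhibitors of toxicity appear as activators.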
* marks the source's active call; other numbers are inactive results; i = inactive; ? = inconclusive; · = no result shown. The call rests on the fitted dose curve; in most records, active means well fitted curve in the direction sought with a large enough effect; inconclusive means small, poorly fitted or top-dose-only effect, or another doubt; inactive means no such curve, though single readings can be large; an effect the other way counts as inactive or inconclusive. Potency means the concentration at half of the fitted maximal effect.

SMILES | FUS suppressor | Abeta rescue | TDP-43 yeast inh | aSyn yeast inh
Cc1ccc(N2C(=O)C(Cl)=C(N3CCOCC3)C2=O)c(C)c1 | i | i | 20µM* | -2%
O=C(C[n+]1ccccc1Cl)c1ccc(O)c(O)c1 | · | · | · | 19%
CNC(=S)NNC(=O)c1ccc(=O)n(Cc2ccc(Cl)cc2Cl)c1 | i | i | -14% | -5%
Fc1ccc(C2=CC(c3ccco3)n3ncnc3N2)cc1 (stereo not given) | · | i | ? | 3%
CC(=O)OCC(=O)Nc1ccc(N=Nc2ccccc2)cc1 | i | i | 11µM* | -15%
Cc1cc2n(n1)C(c1sccc1C)Nc1ccccc1-2 (stereo not given) | i | i | 18µM* | -2%
CCc1cccc(C)c1NC(=O)CCCSc1nc2ccccc2s1 | i | i | -5% | -12%
CC(C)c1ccc(NC(=O)O[C@@H]2CC[C@@]34CCCN3C(=O)CCC[C@H]4C2)cc1 | i | · | · | ·
O=C(NC(=S)NCCc1ccccc1)c1ccccc1F | i | i | 11µM* | -10%
COC(=O)/N=C(/Cc1ccc(OC)cc1)c1ccc(OC)cc1 | i | i | 22µM* | -3%
COc1ccc(/C(N)=N/OC(=O)c2ccc3c(c2)OCO3)cc1 | i | i | 5.6µM* | -7%
CN(C)c1ccc(/C=N\NC(=S)SCN2C(=O)C3CCC(C)(C2=O)C3(C)C)cc1 (stereo not given) | i | ? | 13µM* | 1%
N/C(=N\OC(=O)c1cccc2ccccc12)c1ccncc1 | i | i | 20µM* | ?
O=C1/C(=C/c2cccc(Br)c2)SC(=S)N1CCC(=O)N(CCO)c1ccccc1 | i | i | 4% | 2%
COc1cc(-c2cc(OC)c3c(C)oc(C)c3c(=O)c2)ccc1OC(=O)c1cccc(Cl)c1 | ? | i | 20µM* | ·
Clc1ccc(SCc2cc(N3CCOCC3)nc(-c3ccccn3)n2)cc1 | i | 13µM* | -10% | 0%
Cc1ccc(S(=O)(=O)NC(=O)C2(C)CCN2C(=O)Cc2ccc(-c3ccccc3)cc2)cc1 (stereo not given) | 28µM* | i | 30% | -17%
CCOC(=O)N/N=C/c1ccc(Oc2ccccc2)cc1 | i | ? | 18µM* | 1%
Cc1nc(C)c(-c2ccc(SCc3ccccc3C)nn2)s1 | i | i | 16µM* | 1%
Cc1ccc2ccc(C(Nc3ccccc3)c3ccc(F)cc3)c(O)c2n1 (stereo not given) | i | ? | 3.2µM* | -26%
CCC(=O)c1ccc(OCC(=O)N(Cc2nnc(-c3ccccc3Cl)o2)C2CC2)cc1 | i | i | 21% | 4%
O=C(CSc1ccccc1Cl)N1CCC(c2nc3ccccc3s2)CC1 | i | i | ? | ?
CCC(=O)Nc1c(C(=O)Nc2ccc3c(c2)OCCO3)oc2ccccc12 | i | i | 11µM* | 6%
Clc1ccc(-c2nc3c4cnn(-c5ccccc5Br)c4ncn3n2)c(Cl)c1 | i | i | ? | ·
Cc1cc(C)cc(NC(=S)NCc2cccs2)c1 | · | i | 5% | -4%
SMILES | FUS suppressor | Abeta rescue | TDP-43 yeast inh | aSyn yeast inh
COc1ccc(Cl)cc1NC(=O)NCC1CCN(C(=O)OC(C)(C)C)CC1 | 32µM* | i | -12% | -11%
C=C1C=C(C(F)F)n2ncc(C(=O)N3CCc4ccccc4C3)c2N1 | · | · | · | -2%
O=C(Nc1cccc(C(=O)N2CCCCC2)c1)c1nsc2ccccc12 | i | i | 35µM* | ·
Cc1ccc(-c2nnc(Sc3nc4ccccc4o3)c3ccccc23)cc1 | i | i | -3% | 5%
CCOc1ccc(-n2c(C)cc(C(=O)CCl)c2C)cc1 | i | i | 8.9µM* | -22%
C[C@H](NC(=O)OC(C)(C)C)c1nnc(SCc2c(F)cccc2Cl)o1 | i | i | 19% | -2%
CCOC(=O)[C@@]12CCC3=C1N(CCC3)C(=O)[C@H](CC(=O)NCCc1ccccc1OC)C2 | i | · | · | ·
COc1ccc(CC(=O)Nc2ccc3nc(Nc4cccc(Cl)c4)cc(C)c3c2)cc1 | ? | i | ? | ·
COc1ccc(CN2C(=O)CCCC2(C)c2nnnn2-c2ccc3c(c2)OCCO3)cc1 (stereo not given) | i | · | · | ·
CCc1cc(C(=O)N2CCN(c3ccccc3OC)CC2)sc1C | i | i | 13µM* | 3%
C=CCNc1ccc(C(=O)O)cc1 | i | i | 14µM* | 11%
CCOC(=O)c1nn(-c2ccc(C)cc2)cc1C(=O)c1ccccc1 | i | i | 13µM* | ·
c1ccc(-c2c[nH]c3ccc(OCCN4CCOCC4)c(-c4ccccc4)c23)cc1 | i | · | · | ·
O=C1CC(c2cccc([N+](=O)[O-])c2)c2c(ccc3ccccc23)N1 (stereo not given) | i | i | -8% | 4%
CCOC(=O)C1=C(C)NC(C)=C(C(=O)OCC)C1c1c(F)c(F)c(F)c(F)c1F | · | · | · | -86%
O=C(C1CCCN1S(=O)(=O)c1cccs1)N1CCc2ccccc2C1 (stereo not given) | i | · | · | ·
CCOc1ccc(C2=CC(c3cc(Br)ccc3F)n3ncnc3N2)cc1Cl (stereo not given) | i | i | 35µM* | ·
CCN(CCCNC(=O)c1ccc(Sc2ccc(Cl)cc2)c(NC(C)=O)c1)c1ccccc1 | ? | i | -5% | ·
CC1CCN2c3cc(Cl)ccc3CC3(C(=O)OC(C)(C)OC3=O)C2C1 (stereo not given) | · | · | · | 2%
Cc1ccc(C(=O)NC2CCCc3ccccc32)cc1[N+](=O)[O-] (stereo not given) | i | i | 10µM* | 7%
COc1ccc(C(=O)Nc2cccc(N(C)S(C)(=O)=O)c2)cc1OC | i | i | -1% | 0%
Cc1cc(Cl)cc(C)c1OCC(=O)N1CCN(c2ncccn2)CC1 | i | i | 13µM* | 0%
COc1ccc(C2Nc3ccccc3C(=O)N2c2ccc(F)cc2)cc1COc1ccc(NC(C)=O)cc1 (stereo not given) | · | · | · | 1%
Cc1noc(-c2ccc(N3CCCCC3)c([N+](=O)[O-])c2)n1 | i | i | 18µM* | ·
CC(C)(C)c1ccc(C(=O)CCCN2CCC(OC(c3ccccc3)c3ccccc3)CC2)cc1 | · | · | · | -35%
NC(=O)c1ccc(N2CCN(c3ncc(C(F)(F)F)cc3Cl)CC2)cc1 | i | i | 5% | 8%
Cc1ccc(Cn2cc(CN3[C@@H](CC(C)C)COc4cccc(F)c4S3(=O)=O)nn2)cc1 | i | · | · | ·
